Reference: the emibetuzumab library of Makowski et al. (2022)
The other results are listed elsewhere or left out. No count for the full screen is at hand.

B1: VH:VL chains; a variant is named by its letters at X, in order (parent)
chain 1: QVQLVQSGAEVKKPGASVKVSCKASGYTFTDYXMHWVRQAPGQGLEWMGXVNPNXXXTTYNQKFEGRVTMTTDTSTSTAYMELRSLRSDDTAVYYCARXNXLDXWGQGTTVTVSS
chain 2: DIQMTQSPSSLSASVGDRVTITCSVSSSVSSIYLHWYQQKPGKAPKLLIYSTSNLASGVPSRFSGSGSGTDFTLTISSLQPEDFATYYCQVYSGYPLTFGGGTKVEIK

Variants of: B1
Experiment: yeast display scFab, FACS + sequencing
Settings: with MET
Procedure, shortened: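 Heavy-chain CDR mutant scFab yeast surface library, enriched by two magnetic rounds on HGFR-Fc-coated Protein A beads and then by FACS. Cells were labelled with 1 nM HGFR-Fc in PBSB with 1% milk and anti-Myc for 3 h at room temperature, and the top 50% antigen-positive cells were gated. Round-3 sorted and input populations were deep sequenced in two replicates. Antigen binding call: positive if a sequence occurred in both antigen-positive samples, negative if it occurred only in input.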

Variant	antigen binding call
VRAGGSAD	binds
VEEEGSAD	no binding
VAGTGSAD	no binding
VTAGDSAD	no binding
VRAKGSAD	binds
VARETDVA	no binding
DEGRGSWA	no binding
VKGRGAWA	binds
VKGRGSWA	binds
VKGRGFAA	no binding
VKTGGSWA	no binding
VKGRGDAA	no binding
VTRGADGV	no binding
VAGGDFGV	no binding
SAGTGSWD	no binding
FRGKGASD	binds
SKGKGSWD	binds
SKKRGSWD	binds
FRGKGSWD	binds
SKKTGSVD	no binding
VEAGDDWV	no binding
SGRGNDGV	no binding
DTGGDDWF	no binding
DAGGGDAV	no binding
YKGKGSWD	binds

Variant	antigen binding call
FRGTSFGD chain 1 T58I	no binding
FAGTGSWD	no binding
FRGKGAWD	binds
FRGTGFVD	binds
YAGTGFVD	no binding
FKGKGSWD	binds
AAGGNAWS chain 1 G66S	no binding
DGGKGAVD	no binding
FRGKGAVD	binds
YKGGSAAA	binds
YKGRSAAA	binds
YKGGSSAA	binds
DKGGSAVV	no binding
DKGGSDVA	no binding
FKGGSSAA	no binding
DKGEGAAA	no binding
DEGGTDVF	no binding
DGGKNDWV	no binding
DAGGASSS	no binding
YTERNFGV	no binding
FTARSAGF	no binding
FRAGGSLF	binds
FRGGGSGF	binds
DRAGDSGF	no binding
FRARSSGF	binds

Variant	antigen binding call
FRGRGSGF	binds
FRGADSGF chain 1 R98K	no binding
FRGRDFLF	no binding
DGGKNSVD	no binding
VEGGGFSV	no binding
VEAGDDAV	no binding
ATAGSDGV	no binding
DAARGDGA	no binding
VKGRSDVY	no binding
FRGRGSVF	binds
FRGRGSLF	binds
FRKRGSVF	binds
FRGRGALF	binds
ARAAGDVF	no binding
YRGAGSGS	binds
YRGAGSGD	binds
YRGGSSGY	binds
YRGAGSGY	binds
AERRDDGA	no binding
VAGGGAGV	no binding
YAGGDDSA	no binding
VTTKSFGV	no binding
YRGAGAWS	binds
YRGAGAVS	binds
YAGAGAVY	no binding

Variant	antigen binding call
ARGAGYGS	no binding
YRGAGYGS	no binding
YRGAGAVY	binds
YRGAGAGS	binds
DEETNSGA	no binding
AREGDDVA	no binding
YRGRAAVS	binds
YRGGGSGS	binds
YARRAAVS	no binding
YTGTSAVS	no binding
YRGGGFAD	binds
YRGRGYAY	binds
YKGAAFAD	no binding
YRGRGFAD	binds
YAAGGFAY	no binding
YRGRGFAY	binds
VATGDDVA	no binding
SATKTVVV	no binding
VTGEDSGV	no binding
SKGASFAY	no binding
YKGRGFAY	binds
DTGTGDSA	no binding
DAGGGDVV	no binding
VEGGNDGA	no binding
YAGGGDWA	no binding

Variant	antigen binding call
YRKRGSLV	binds
YRKRGDVV	binds
DREEGDVV	no binding
YRKGSSGV	binds
YRKRGSVV	binds
DAGGDDGA	no binding
AARADAVY	no binding
DARETFLD	no binding
SGREGDWD	no binding
YRKRGSGV	binds
VEKGGSGV	no binding
YRKRGSLY	binds
YRKGGSGV	binds
YRKRGVGV	no binding
VRKGGSGV	binds
DGGGASSA	no binding
YTAGSDGA	no binding
SEARSDAD	no binding
VEGGGDVY	no binding
VAEKGDGV	no binding
VTAGDDGV	no binding
YKRGSSGF	binds
YKKGAAGF	binds
YARADDVF	no binding
YGTAAFGF	no binding

Variant	antigen binding call
YKRGSAGF	binds
VGGGAAGF	no binding
YKRGDAVF	binds
VKRGDDVV	no binding
FGKGGFGY	no binding
YKRGDSGF	binds
YAARASGF	no binding
YATEDSGF	binds
YARADSGD	no binding
AGTKADVV chain 1 G108S	no binding
VGTKGSSA	no binding
YKTKGSSY	binds
YKGKGSSY	binds
VKGKGDVY	no binding
YKGKGSLY	binds
DATGGSSY	no binding
FKGKGSAD	binds
FRGKGSAD	binds
FKGRGSAA	binds
YRGKSSAD	binds
YAGKTSAD	no binding
FRAKGSAD	binds
DAAGASVD	no binding
YTKGTSVA chain 1 E65K	no binding
DKEGGFGV	no binding

Variant	antigen binding call
DEGGTDGS	no binding
SRATAYSD	no binding
YRGKGSAD	binds
VEGAADVD	no binding
VTGGGASF	no binding
YRKGGSVS	binds
DTKGDSVS	no binding
YRTRSSVS	binds
YRKGSSVS	binds
YRKRGSVF	binds
VEGTSSLD	no binding
FRGEGAVS	binds
FKGEGFGS	no binding
YRGEGAVS	binds
FRGEGSVS	binds
FAATDSVS	no binding
VRRRGALD	binds
VTERSALD	no binding
VRKRGALD	binds
VGGTSALD	no binding
VRRGGALD	binds
VEEEGALD	no binding
VKEKGALD	no binding
ATGEADAS	no binding
DAEATSWV	no binding

Variant	antigen binding call
DTGTGAGD	no binding
AEEKGSGD	no binding
VRTEDAWA	binds
VRTEDSWA	no binding
VKGKGASA	no binding
YATKGAWA	no binding
YKGKGAWA	binds
YRGKGAWA	binds
VRTEDDVA	no binding
VRGKGASA	binds
VARADSGV	no binding
VEAGDAAV	no binding
VRGGDDWA	no binding
YRGKGSWA	binds
YKGKGSWA	binds
VRGKGAWA	binds
VEGGGAWA	no binding
YEGTGSWA	no binding
YRGKSSWA	binds
DAARGDAA	no binding
VTGTGAGV	no binding
YRGAGSGV	binds
YRGAGAGV	binds
DTGTGAGV	no binding
YRGAGAWV	binds

Variant	antigen binding call
YRGTGAGV	binds
YETGNVWF	no binding
DKEGGAVV	no binding
DAGGGDWV	no binding
VTTRADVF	no binding
DGGRAFWF	no binding
VARKGVGV	no binding
YRGAGALV	binds
YTGTSDWV	no binding
YKRGSAWV	binds
VKEADAWV	no binding
YKRGSASV	binds
YRRGSASV	binds
YRRGSSSV	binds
YARADSSV	no binding
YTRGSAWV	no binding
YKRRDAWV	no binding
